The supplement of paper PMC11732987, “Enantioselective OTUD7B fragment discovery through chemoproteomics screening and high-throughput optimisation” (Communications Chemistry, 2025)

Legend:
Experiment in all cases: log2 ratio of Biotin-Ahx-Ub-VS probe labelling (fragment/DMSO); higher = less target engagement (more negative = stronger competition), active = hit call of the paper (q ≤ 0.05, log2 ratio ≤ -1)
Conditions in all cases: compound concentration: 200 uM; treatment time: 3 h
USP42 = molecular target: T1, USP42 (UniProt Q9H9J4)
T1 sequence (whole entry): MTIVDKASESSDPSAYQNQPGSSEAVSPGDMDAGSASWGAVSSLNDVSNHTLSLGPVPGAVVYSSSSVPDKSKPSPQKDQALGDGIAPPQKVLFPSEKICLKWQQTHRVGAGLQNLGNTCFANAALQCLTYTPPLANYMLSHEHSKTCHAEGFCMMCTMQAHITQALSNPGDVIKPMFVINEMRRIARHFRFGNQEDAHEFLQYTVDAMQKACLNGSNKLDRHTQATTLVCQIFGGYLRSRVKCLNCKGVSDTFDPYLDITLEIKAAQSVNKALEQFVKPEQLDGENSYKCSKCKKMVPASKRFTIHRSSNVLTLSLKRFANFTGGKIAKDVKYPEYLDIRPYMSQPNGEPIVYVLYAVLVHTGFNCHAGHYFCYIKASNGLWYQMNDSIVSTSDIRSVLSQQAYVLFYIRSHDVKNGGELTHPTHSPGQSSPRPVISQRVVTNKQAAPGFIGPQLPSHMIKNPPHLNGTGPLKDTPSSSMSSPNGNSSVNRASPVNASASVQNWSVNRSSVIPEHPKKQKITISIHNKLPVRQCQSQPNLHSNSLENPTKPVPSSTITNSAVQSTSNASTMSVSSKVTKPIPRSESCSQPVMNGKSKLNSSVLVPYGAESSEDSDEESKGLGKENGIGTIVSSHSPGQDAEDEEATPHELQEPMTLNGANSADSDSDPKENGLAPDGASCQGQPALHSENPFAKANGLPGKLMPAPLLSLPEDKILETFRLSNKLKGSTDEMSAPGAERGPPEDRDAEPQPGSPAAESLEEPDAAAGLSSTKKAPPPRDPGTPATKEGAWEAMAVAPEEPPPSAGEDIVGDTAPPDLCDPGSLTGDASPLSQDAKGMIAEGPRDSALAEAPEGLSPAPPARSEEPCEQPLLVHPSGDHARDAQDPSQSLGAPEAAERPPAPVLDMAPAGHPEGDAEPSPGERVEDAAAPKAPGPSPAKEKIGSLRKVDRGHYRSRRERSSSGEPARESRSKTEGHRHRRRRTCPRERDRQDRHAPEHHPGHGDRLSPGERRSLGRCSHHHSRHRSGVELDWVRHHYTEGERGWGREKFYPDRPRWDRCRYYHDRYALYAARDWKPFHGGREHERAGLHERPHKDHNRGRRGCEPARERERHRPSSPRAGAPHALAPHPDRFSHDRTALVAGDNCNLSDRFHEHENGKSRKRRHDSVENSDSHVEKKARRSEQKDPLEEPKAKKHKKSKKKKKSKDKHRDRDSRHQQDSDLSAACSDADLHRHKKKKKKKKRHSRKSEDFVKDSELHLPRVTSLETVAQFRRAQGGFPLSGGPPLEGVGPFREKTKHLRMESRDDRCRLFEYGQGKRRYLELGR
Procedure, shortened: (§1)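 Labelled DUBs were enriched with NeutrAvidin, digested with LysC and trypsin, and run by diaPASEF LC-MS/MS. The labelling used Biotin-Ahx-Ub-VS at 0.5 µM final for 1 h on HEK293T lysate (495 µg per sample) previously treated in triplicate with fragment at 200 µM or vehicle for 3 h. Values are average log2 fragment/vehicle ratios by unpaired t-test on global-median-normalised Spectronaut quantities of proteins with ≥2 unique peptides.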

USP46 = USP46 (UniProt P62068)
Sequence of USP46 (P62068 whole entry): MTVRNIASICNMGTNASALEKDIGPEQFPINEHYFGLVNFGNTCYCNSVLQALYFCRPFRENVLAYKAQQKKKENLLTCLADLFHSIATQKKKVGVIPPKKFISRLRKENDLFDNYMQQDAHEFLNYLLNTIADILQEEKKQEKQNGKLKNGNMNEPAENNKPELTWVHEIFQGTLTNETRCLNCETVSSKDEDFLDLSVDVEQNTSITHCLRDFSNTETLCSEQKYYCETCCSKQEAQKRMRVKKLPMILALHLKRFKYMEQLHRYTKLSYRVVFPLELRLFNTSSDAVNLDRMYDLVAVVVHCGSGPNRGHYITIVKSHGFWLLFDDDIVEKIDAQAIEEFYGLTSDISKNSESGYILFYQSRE
Procedure, shortened: as §1

USP47 = molecular target: T2, USP47 (UniProt Q96K76)
T2 sequence (whole entry): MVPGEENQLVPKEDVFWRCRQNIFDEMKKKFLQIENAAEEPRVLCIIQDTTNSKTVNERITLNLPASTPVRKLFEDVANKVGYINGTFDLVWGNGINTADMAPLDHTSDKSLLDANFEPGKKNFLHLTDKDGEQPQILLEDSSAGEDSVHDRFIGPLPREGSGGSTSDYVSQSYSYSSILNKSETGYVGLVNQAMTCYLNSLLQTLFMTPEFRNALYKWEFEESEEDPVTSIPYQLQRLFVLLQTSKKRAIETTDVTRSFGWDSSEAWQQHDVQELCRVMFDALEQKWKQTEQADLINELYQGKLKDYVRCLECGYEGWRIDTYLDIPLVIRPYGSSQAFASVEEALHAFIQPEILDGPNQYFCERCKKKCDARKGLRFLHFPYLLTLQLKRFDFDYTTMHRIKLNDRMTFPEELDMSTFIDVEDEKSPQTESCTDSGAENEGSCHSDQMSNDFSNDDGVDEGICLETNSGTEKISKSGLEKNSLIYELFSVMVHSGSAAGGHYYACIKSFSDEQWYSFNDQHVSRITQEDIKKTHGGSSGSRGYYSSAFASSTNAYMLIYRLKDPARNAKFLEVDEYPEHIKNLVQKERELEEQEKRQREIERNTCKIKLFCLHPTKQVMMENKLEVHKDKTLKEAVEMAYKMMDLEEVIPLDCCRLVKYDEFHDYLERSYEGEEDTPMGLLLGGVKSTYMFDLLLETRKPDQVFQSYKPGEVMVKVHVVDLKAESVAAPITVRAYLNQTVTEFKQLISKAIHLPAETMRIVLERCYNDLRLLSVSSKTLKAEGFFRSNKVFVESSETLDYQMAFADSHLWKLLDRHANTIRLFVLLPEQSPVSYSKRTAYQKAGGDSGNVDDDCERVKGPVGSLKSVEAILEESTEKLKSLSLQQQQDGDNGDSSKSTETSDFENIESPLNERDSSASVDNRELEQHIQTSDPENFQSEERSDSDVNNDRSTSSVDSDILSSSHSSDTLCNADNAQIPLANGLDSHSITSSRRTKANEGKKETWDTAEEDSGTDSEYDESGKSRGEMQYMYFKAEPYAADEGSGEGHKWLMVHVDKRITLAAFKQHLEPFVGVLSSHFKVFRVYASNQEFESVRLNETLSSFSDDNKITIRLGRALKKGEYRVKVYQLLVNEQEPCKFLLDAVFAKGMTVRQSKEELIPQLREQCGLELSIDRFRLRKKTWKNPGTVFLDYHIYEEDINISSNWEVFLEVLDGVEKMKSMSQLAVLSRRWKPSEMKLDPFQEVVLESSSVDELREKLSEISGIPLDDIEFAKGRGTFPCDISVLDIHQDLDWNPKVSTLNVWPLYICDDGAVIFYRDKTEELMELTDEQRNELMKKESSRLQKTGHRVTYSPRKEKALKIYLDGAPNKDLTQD
Procedure, shortened: as §1

USP48 = molecular target: T3, USP48 (UniProt Q86UV5)
T3 sequence (whole entry): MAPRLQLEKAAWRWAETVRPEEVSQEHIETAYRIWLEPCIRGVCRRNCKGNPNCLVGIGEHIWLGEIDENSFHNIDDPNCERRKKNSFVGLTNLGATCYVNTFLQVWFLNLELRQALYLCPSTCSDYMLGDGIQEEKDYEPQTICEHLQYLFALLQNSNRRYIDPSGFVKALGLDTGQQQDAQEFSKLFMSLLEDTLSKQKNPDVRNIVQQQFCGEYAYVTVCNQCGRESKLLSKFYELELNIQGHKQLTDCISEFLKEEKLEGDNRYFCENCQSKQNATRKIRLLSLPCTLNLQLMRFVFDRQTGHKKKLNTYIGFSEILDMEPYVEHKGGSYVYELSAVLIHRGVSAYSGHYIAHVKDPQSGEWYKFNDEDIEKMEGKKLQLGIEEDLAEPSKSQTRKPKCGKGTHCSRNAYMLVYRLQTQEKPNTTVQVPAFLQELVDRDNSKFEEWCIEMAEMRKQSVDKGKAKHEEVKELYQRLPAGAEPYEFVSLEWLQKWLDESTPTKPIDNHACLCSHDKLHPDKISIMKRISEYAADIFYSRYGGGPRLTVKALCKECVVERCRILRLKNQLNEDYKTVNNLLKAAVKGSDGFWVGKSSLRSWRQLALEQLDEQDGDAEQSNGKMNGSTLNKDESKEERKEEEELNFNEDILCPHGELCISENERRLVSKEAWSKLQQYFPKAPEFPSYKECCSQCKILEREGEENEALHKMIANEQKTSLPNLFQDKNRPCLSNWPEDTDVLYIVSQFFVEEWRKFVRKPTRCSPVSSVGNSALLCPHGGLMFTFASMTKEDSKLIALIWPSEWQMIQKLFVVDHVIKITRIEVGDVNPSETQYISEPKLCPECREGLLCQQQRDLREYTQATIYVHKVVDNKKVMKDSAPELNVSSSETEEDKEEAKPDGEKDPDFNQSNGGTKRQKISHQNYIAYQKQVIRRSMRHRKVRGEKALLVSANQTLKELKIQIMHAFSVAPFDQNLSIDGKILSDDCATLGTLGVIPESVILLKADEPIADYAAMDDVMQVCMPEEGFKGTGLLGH
Procedure, shortened: as §1

USP5 = molecular target: T4, USP5 (UniProt P45974)
T4 sequence (whole entry): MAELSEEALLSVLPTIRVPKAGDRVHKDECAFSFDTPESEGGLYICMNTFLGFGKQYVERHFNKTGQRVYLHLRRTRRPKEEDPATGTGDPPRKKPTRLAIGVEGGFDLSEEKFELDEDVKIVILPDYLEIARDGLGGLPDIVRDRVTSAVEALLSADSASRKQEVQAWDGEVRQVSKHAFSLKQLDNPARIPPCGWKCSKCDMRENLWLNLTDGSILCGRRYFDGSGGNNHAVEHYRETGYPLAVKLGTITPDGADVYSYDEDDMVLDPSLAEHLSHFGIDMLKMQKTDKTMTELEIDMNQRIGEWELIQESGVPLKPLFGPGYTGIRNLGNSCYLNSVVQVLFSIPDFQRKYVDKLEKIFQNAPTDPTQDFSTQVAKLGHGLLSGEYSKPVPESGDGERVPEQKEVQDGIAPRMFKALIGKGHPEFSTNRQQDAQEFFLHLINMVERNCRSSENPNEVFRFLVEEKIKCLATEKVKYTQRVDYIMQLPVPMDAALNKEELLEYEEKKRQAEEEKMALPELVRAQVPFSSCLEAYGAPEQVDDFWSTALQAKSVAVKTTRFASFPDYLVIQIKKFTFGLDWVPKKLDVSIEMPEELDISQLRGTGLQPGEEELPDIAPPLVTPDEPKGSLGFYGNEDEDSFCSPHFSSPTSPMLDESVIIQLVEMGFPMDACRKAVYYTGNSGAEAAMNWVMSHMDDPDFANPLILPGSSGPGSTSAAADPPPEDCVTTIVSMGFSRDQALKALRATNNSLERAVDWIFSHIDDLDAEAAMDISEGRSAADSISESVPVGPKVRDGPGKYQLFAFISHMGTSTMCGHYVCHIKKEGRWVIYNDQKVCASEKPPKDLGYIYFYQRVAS
Procedure, shortened: as §1

USP54 = USP54 (UniProt Q70EL1)
Procedure, shortened: as §1

USP7 = USP7 (UniProt Q93009)
Sequence of USP7 (Q93009 whole entry, looked up): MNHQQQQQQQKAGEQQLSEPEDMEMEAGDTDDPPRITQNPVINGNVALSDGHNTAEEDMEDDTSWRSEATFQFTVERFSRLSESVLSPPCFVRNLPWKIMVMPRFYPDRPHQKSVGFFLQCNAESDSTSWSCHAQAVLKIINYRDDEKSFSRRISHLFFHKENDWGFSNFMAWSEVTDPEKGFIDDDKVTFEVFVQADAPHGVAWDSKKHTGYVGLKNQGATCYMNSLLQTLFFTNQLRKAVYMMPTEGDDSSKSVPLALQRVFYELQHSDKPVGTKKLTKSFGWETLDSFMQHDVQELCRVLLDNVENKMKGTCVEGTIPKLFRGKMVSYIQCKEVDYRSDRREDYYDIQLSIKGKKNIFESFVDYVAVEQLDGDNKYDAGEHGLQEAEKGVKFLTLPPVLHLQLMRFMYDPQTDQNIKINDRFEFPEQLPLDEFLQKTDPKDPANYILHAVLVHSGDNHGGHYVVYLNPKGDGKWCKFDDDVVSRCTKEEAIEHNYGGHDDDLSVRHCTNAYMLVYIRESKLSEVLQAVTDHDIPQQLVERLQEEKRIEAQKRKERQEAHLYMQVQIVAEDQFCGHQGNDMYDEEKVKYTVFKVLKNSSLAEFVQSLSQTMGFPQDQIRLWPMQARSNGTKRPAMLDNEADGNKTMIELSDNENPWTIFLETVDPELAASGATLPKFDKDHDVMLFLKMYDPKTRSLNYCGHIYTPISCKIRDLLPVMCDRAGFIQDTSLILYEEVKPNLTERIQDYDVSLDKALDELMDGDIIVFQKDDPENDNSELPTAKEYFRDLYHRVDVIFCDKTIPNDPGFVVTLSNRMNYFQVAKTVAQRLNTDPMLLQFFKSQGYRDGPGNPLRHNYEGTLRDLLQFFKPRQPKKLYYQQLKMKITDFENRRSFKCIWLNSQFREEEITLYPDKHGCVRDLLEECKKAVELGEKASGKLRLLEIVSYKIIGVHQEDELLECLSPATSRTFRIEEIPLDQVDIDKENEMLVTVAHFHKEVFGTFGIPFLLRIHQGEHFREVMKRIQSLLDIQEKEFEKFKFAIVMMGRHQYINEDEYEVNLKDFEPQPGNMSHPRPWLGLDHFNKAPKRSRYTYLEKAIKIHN
Procedure, shortened: as §1

USP8 = molecular target: T5, USP8 (UniProt P40818)
T5 sequence (whole entry): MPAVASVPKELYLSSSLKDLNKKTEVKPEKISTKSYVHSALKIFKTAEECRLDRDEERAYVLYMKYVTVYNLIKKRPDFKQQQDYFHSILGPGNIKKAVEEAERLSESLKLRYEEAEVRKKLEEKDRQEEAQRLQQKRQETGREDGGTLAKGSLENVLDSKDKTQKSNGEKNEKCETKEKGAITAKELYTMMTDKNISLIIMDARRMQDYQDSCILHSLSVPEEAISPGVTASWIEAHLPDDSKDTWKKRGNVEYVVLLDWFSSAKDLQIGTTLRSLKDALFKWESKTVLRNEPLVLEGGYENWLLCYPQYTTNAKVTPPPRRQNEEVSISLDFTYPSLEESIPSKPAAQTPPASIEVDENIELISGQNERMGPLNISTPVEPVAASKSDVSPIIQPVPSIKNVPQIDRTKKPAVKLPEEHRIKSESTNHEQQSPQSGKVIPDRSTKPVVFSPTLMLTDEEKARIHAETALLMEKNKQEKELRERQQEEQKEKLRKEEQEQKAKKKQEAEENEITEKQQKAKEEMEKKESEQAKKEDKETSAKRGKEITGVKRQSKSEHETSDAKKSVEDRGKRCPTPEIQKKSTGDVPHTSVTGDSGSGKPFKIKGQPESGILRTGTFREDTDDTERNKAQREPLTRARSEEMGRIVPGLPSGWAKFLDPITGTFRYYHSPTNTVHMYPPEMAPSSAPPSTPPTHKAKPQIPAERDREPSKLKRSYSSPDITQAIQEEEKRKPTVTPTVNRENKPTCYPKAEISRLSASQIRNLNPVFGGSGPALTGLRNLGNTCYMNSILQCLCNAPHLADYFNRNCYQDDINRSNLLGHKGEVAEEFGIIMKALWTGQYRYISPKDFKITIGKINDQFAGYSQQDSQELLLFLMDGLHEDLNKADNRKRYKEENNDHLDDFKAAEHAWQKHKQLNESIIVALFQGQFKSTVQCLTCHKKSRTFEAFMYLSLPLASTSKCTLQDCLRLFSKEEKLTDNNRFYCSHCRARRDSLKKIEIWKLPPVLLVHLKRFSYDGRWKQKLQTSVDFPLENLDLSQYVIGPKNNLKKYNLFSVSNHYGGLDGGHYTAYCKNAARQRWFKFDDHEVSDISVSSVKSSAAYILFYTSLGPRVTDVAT
Procedure, shortened: as §1

USP9X = USP9X (UniProt Q93008)
Sequence of USP9X (Q93008 whole entry): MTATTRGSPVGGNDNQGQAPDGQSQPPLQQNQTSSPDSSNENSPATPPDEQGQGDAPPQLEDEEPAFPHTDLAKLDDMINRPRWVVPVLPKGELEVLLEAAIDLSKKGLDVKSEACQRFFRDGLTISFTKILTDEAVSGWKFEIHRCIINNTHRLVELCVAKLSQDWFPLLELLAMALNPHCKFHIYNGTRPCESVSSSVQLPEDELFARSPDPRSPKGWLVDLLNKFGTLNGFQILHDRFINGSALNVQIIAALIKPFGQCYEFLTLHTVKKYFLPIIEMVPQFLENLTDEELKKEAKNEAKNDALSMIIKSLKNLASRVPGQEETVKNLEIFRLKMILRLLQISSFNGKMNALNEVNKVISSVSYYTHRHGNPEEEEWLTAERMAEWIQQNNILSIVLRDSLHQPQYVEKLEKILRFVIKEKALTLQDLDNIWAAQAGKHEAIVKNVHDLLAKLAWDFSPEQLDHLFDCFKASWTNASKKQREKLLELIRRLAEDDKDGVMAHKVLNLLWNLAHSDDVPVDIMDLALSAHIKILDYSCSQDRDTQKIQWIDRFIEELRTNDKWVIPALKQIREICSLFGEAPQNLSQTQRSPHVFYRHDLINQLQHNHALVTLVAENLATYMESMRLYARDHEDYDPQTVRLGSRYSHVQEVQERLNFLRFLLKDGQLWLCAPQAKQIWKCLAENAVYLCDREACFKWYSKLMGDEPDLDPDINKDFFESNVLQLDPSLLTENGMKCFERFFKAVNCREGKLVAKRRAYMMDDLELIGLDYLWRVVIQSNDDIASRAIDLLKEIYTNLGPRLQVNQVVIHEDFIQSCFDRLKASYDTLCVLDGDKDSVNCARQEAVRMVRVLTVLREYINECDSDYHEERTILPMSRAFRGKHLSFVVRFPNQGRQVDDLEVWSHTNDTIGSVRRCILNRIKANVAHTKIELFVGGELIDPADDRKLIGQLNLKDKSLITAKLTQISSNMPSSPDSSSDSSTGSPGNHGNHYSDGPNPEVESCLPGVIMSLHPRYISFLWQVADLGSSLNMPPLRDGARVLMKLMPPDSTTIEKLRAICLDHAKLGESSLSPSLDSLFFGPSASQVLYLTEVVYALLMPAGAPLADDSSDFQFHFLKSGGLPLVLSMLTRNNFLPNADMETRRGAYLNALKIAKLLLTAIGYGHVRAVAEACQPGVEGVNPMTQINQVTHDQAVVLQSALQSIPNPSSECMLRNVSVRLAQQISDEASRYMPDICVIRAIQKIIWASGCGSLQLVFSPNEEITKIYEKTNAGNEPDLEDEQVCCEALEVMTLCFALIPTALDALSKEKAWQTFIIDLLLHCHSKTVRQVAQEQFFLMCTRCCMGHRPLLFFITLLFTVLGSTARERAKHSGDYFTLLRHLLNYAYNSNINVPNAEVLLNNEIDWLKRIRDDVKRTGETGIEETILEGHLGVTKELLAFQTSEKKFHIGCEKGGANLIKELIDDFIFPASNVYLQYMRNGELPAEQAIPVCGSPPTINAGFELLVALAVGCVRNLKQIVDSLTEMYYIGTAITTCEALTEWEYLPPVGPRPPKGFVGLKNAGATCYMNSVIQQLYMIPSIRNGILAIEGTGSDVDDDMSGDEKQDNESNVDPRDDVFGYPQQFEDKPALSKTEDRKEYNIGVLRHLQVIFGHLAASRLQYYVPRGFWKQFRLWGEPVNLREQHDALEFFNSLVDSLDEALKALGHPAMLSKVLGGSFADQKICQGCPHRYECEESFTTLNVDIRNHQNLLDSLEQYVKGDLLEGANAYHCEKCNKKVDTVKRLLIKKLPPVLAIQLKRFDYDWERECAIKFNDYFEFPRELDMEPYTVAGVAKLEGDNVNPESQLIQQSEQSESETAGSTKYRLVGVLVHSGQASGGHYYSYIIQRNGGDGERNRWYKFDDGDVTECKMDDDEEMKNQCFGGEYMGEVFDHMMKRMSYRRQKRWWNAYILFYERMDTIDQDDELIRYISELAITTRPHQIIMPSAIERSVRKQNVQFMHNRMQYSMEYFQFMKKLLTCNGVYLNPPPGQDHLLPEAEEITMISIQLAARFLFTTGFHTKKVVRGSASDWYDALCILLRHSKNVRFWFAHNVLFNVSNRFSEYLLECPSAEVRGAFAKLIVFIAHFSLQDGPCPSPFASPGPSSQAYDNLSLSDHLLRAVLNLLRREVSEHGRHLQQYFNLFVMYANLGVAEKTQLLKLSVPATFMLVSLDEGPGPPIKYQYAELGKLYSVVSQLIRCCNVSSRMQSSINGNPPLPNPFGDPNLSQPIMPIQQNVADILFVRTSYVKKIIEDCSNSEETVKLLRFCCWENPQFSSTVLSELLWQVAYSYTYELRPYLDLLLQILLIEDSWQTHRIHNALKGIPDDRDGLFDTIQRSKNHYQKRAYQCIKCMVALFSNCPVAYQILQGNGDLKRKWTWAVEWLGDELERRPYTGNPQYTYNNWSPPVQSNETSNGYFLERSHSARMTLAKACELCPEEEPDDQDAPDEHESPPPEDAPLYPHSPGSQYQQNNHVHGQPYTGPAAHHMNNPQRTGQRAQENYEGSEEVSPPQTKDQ
Procedure, shortened: as §1

UniProt O00487 = molecular target: UniProt O00487
Sequence of UniProt O00487 (O00487 whole entry): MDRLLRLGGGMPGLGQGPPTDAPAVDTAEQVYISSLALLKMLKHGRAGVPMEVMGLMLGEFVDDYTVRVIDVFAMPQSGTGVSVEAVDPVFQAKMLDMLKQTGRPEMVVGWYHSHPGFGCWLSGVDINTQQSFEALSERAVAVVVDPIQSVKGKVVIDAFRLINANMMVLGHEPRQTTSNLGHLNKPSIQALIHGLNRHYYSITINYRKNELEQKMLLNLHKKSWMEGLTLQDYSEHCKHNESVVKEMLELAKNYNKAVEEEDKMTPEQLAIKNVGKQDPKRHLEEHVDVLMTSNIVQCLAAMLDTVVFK
Procedure, shortened: as §1

Measured: log2 ratio of Biotin-Ahx-Ub-VS probe labelling

Cc1cccnc1NC(=O)C1CCN(C(=O)CCl)CC1.Cl
inactive: USP42 -0.427 | USP46 -0.0664 | USP47 -0.337 | USP48 -0.172 | USP5 -0.0361 | USP54 0.628 | USP7 -0.121 | USP8 -0.221 | USP9X -0.327 | UniProt O00487 0.014
